Inconclusive results are not listed. Activity calls are given as the source filed them. How the source made its calls: active means hit-call score of the fitted dose curve at least 0.9, where 1 is the maximum; inconclusive means response in the unintended direction; inactive means score below 0.9.

Sequence of Nuclear receptor subfamily 1 group I member 3 (Homo sapiens) (Q14994 whole entry, looked up): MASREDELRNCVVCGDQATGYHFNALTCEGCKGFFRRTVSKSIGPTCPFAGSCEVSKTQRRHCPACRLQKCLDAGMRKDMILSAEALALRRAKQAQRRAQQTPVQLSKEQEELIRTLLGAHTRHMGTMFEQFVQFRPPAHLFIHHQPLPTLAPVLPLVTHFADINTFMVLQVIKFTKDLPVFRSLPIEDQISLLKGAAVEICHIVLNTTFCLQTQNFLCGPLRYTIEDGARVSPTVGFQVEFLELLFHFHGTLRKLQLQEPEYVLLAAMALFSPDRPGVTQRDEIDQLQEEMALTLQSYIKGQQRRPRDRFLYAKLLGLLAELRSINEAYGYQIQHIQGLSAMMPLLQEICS

The target of the assay is Nuclear receptor subfamily 1 group I member 3 (Homo sapiens) (UniProt Q14994). The assay is described as follows: ATG_CAR_TRANS: Attagene TRANS-FACTORIAL HepG2 Assay for human Constitutive Androstane Receptor (CAR) (AID 2282969).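 Further: activators raise reporter mRNA above DMSO so AC50 marks induction.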 Conditions: HepG2 Attagene TRANS-FACTORIAL CAR reporter. Here is the method:
ATG_TRANS is a cell-based, multiplexed-readout assay that uses HepG2, a human liver cell line, with measurements taken at 24 hours after chemical dosing in a 24-well plate.ATG_CAR_TRANS is one of 30 assay component(s) measured or calculated from the ATG_TRANS assay. It is designed to make measurements of mRNA induction, a form of inducible reporter, as detected with fluorescence intensity signals by Reverse transcription polymerase chain reaction (RT-PCR) and Capillary electrophoresis technology.Data from the assay component ATG_CAR_TRANS was analyzed into 1 assay endpoint. This assay endpoint, ATG_CAR_TRANS, was analyzed in the positive analysis fitting direction relative to DMSO as the negative control and baseline of activity. Using a type of inducible reporter, measures of mRNA for gain-of-signal activity can be used to understand the reporter gene at the transcription factor-level as they relate to the gene NR1I3. Furthermore, this assay endpoint can be referred to as a primary readout, because this assay has produced multiple assay endpoints where this one serves a reporter gene function. To generalize the intended target to other relatable targets, this assay endpoint is annotated to the nuclear receptor intended target family, where the subfamily is non-steroidal.
Human liver HepG2 cells are transiently transfected with multiple reporter transcription units (MRTUs) in 6-well plates using FuGene 6 reagent (Roche; 3 ml FuGene/1 mg DNA). The MRTU constructs are regulated by a cis-regulating element (promoter). […] A major difference between the CIS and TRANS system is that in CIS activities of endogenous TFs are measured, whereas the TRANS assay evaluates changes in activities of exogenous, chimeric NR-Gal4 proteins. […] At the end of 24 hour incubation, total RNA was isolated using TriZol reagent (Invitrogen). The isolated RNA is then reverse-transcribed using oligo(dT) primer and Mo-MLV reverse transcriptase (Invitrogen) with DNAse I (Ambion) treatment for 30 min. The one-tenth of the produced cDNA was amplified by PCR using Taq DNA polymerase (Invitrogen) and two reporter sequence-specific primers. The PCR products were fluorescently labeled by primer extension with 6-arboxyfluorescein (6-FAM) 5'-labeled reporter sequence-specific primer (2 min at 95 C, 20 s at 68 C and 10 min at 72 C) and these products were digested with 5U of HpaI (New England Biolabs) for 2h at 37 C. The fragments were purified using Qiaquick PCR columns (Qiagen), analyzed on an ABI 3130xL genetic analyzer (Applied Biosystems) with peak positions identified by using a set of X-rhodamine (ROX)-labeled MapMarker1000 molecular weight standards (BioVentures). The raw capillary electrophoresis data was processed using Attagraph software (Attagene).
With `N#Cc1c(Cl)cccc1Cl`, the outcome was inactive.

With `CCN(CC)c1nc(C)cc(OP(=S)(OC)OC)n1`, the outcome was inactive.

On to `COC(=O)c1c(C(F)F)nc(C(F)(F)F)c(C2=NCCS2)c1CC(C)C`, for which the compound was classed as inactive.

Take `COP(=S)(OC)Oc1ccc([N+](=O)[O-])c(C)c1`: the compound was classed as inactive.

Regarding `CCNP(=S)(OC)O/C(C)=C/C(=O)OC(C)C` (stereo not given), the compound was classed as inactive.

For the compound `O=C(Nc1ccccc1-c1ccc(Cl)cc1)c1cccnc1Cl`, the compound was called inactive.

Regarding `CCSC(=O)N1CCCCCC1`, the compound was classed as inactive.

In the case of `CCCCC(O)(Cn1cncn1)c1ccc(Cl)cc1Cl` (stereo not given), the outcome was inactive.

On to `COCC(=O)N(c1c(C)cccc1C)C(C)C(=O)OC` (stereo not given), for which the compound was classed as inactive.

For `CCOc1nc(C(Cl)(Cl)Cl)ns1`, the result was inactive.

For the compound `CC1(C)CON(Cc2ccccc2Cl)C1=O`, the call was inactive.

For the compound `COc1cc(OC)nc(NC(=O)NS(=O)(=O)c2ncccc2OCC(F)(F)F)n1`, the compound was classed as inactive.

On to `CCNC(=O)NC(=O)C(C#N)=NOC`, for which the call was inactive.

For the compound `Nc1cnn(-c2ccccc2)c(=O)c1Cl`, the outcome was inactive.

With `COCc1cnc(C2=NC(C)(C(C)C)C(=O)N2)c(C(=O)O)c1` (stereo not given), the outcome was inactive.

As for `CCCCOCN(C(=O)CCl)c1c(CC)cccc1CC`, the outcome was inactive.

On to `CCCCC(C#N)(Cn1cncn1)c1ccc(Cl)cc1` (stereo not given), for which the compound was called inactive.

For the compound `CC(C)Nc1nc(Cl)nc(NC(C)C)n1`, the result was inactive.

As to `CC1(C)C(C=C(Cl)Cl)C1C(=O)OC(C#N)c1cccc(Oc2ccccc2)c1` (stereo not given), the result was inactive.

Consider `Cc1ccc(N=CN(C)C=Nc2ccc(C)cc2C)c(C)c1`, for which the call was inactive.

Take `CC(C)=CC1C(C(=O)OCc2coc(Cc3ccccc3)c2)C1(C)C` (stereo not given): the result was inactive.

`C=C(C)CN(CC)c1c([N+](=O)[O-])cc(C(F)(F)F)cc1[N+](=O)[O-]`: the call was inactive.

For `CSC(=O)c1c(C(F)F)nc(C(F)(F)F)c(C(=O)SC)c1CC(C)C`, the outcome was inactive.

For `CCCC(=NOCC)C1=C(O)CC(CC(C)SCC)CC1=O` (stereo not given), the call was inactive.

For `O=C1C2CC=CCC2C(=O)N1SC(Cl)(Cl)Cl` (stereo not given), the compound was called inactive.

For the compound `CC1(C)C(C(=O)OC(C#N)c2cccc(Oc3ccccc3)c2)C1(C)C` (stereo not given), the result was inactive.

Consider `CCOc1nc(F)cc2nc(S(=O)(=O)Nc3c(Cl)cccc3Cl)nn12`, for which the compound was called inactive.

Regarding `CCN(CC)C(=O)C(C)Oc1cccc2ccccc12` (stereo not given), the outcome was inactive.

On to `CCC(C)n1c(=O)[nH]c(C)c(Br)c1=O` (stereo not given), for which the compound was classed as inactive.

As to `CCOc1cc(C(C)(C)C)ccc1C1COC(c2c(F)cccc2F)=N1` (stereo not given), the compound was called inactive.

Take `CS(=O)(=O)c1cc(C(F)(F)F)ccc1C(=O)c1cnoc1C1CC1`: the call was inactive.

With `CCCN(CC)CC1COC2(CCC(C(C)(C)C)CC2)O1` (stereo not given), the result was inactive.

On to `CNC(=O)Oc1cccc2ccccc12`, for which the outcome was inactive.

For the compound `Cc1cc(C)nc(Nc2ccccc2)n1`, the compound was called inactive.

Consider `CO/N=C(/C1=NOCCO1)c1ccccc1Oc1ncnc(Oc2ccccc2Cl)c1F`, for which the result was inactive.

In the case of `CC1(C)CCC(=Cc2ccc(Cl)cc2)C1(O)Cn1cncn1` (stereo not given), the compound was classed as inactive.

As for `O=c1n(Cl)c(=O)n(Cl)c(=O)n1Cl`, the compound was classed as inactive.

Consider `CN/C(=N\[N+](=O)[O-])NCc1cnc(Cl)s1`, for which the result was inactive.

In the case of `CCOC(=O)C(C)OC(=O)c1cc(Oc2ccc(C(F)(F)F)cc2Cl)ccc1[N+](=O)[O-]` (stereo not given), the outcome was inactive.

Turning to `CC(C)N1C(=O)N(c2ccccc2)CSC1=NC(C)(C)C`, the call was inactive.
